# Laboratory results published in PubChem BioAssay.
# Active and inactive are the calls of the source.
# Experiments:
# [1] = tested on: PRMT1 (protein arginine N-methyltransferase 1); experiment: PRMT1 binders on small-molecule microarrays, primary screen, biochemical, small-molecule microarray, 635 nm fluorescence (AID 1088); conditions: small-molecule microarray binding, higher = more signal;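 further: binding of Prmt1 protein to compounds spotted on small-molecule microarray slides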
# [2] = yeast growth modulation, basal conditions, primary screen, YJM789 clinical isolate, OD600, 24 h (AID 1089);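 further: growth of clinical yeast isolate S. cerevisiae YJM 789 seeded 1000 cells per well; test concentration not given here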; conditions: S. cerevisiae YJM789 growth, higher = more signal, called active from +8 up or from −8 down
# [3] = fission yeast growth modulation, primary screen, strain 972, OD600, 24 h, no modulator (AID 1090);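 further: basal condition with compound alone and no growth modifier present; test concentration not given here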; conditions: S. pombe 972 growth, higher = more signal, called active from +8 up or from −8 down
# [4] = S. cerevisiae growth modulation with rapamycin, primary screen, strain BY4716, OD600, 96 h (AID 1091); conditions: higher = more signal, called active from +8 up or from −8 down; further: test concentration not given here
# [5] = biological target: Torsin-1A-interacting protein 2 (Homo sapiens) (UniProt Q8NFQ8); experiment: LULL1 binders on small-molecule microarray, primary screen, cell lysate, human LULL1 lysate, 635/667 nm fluorescence (AID 1092); conditions: hLULL1 lysate binding, 635 nm fluorescence, higher = more signal;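 further: probe is lysate of COS7 cells overexpressing human LULL1; score merges per-feature 667 nm fluorescence with signal-to-noise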
# [6] = E. coli growth modulation, two-sided OD650, primary screen, E. coli filamentation project, strain DRC41, 24 h (AID 1093); conditions: OD650, 24 h, higher = more signal, called active from +8 up or from −8 down;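 further: MC1000 strain lacking acrAB efflux and sulA so SOS filamentation is blocked; test concentration not given here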
# [7] = small-molecule microarray binders of probe aLefty2, primary screen, biochemical, biotinylated probe, 635/667 nm fluorescence (AID 1094); conditions: higher = more signal;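 further: score merges spot fluorescence near 667 nm with spot signal-to-noise ratio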
# [8] = tested on: Noggin (protein binding on small-molecule microarray); experiment: Noggin binders on small-molecule microarray, primary screen, biochemical, 635/667 nm fluorescence (AID 1095); conditions: 635 nm fluorescence, higher = more signal;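 further: score merges 667 nm feature fluorescence with signal to noise over triplicate slides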
# [9] = biological target: Neurogenic locus notch homolog protein 3 (Homo sapiens) (UniProt Q9UM47); experiment: NOTCH3 binders on small-molecule microarray, primary screen, biochemical, 635/667 nm fluorescence (AID 1096); conditions: NOTCH3 binding, 635 nm fluorescence, higher = more signal
# [10] = small-molecule microarray binders of probe aEGFR, primary screen, biochemical, biotinylated probe, 635/667 nm fluorescence (AID 1097); conditions: higher = more signal;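 further: probe is a biotinylated anti-EGFR antibody binding compounds printed on slides; score combines fluorescence near 667 nm and signal to noise of each spot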
# [11] = tested on: Plasmodium falciparum Sir2 (PF13_0152, Sir2A); experiment: pfSir2 binders on small-molecule microarrays, primary screen, biochemical, small-molecule microarray, 635 nm fluorescence (AID 1098); conditions: small-molecule microarray binding, fluorescence 635 nm; higher = more signal;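 further: score merges spot fluorescence intensity with its signal-to-noise ratio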
# [12] = small-molecule microarray binders of probe aDKK1, primary screen, biochemical, biotinylated probe, 635/667 nm fluorescence (AID 1099); conditions: higher = more signal;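 further: score merges 667nm spot fluorescence with signal to noise across triplicate slides; reference of the scale not given here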
# [13] = small-molecule microarray binders of probe aCHRDL2, primary screen, biochemical, biotinylated probe, 635/667 nm fluorescence (AID 1100); conditions: higher = more signal
# [14] = splicing luciferase reporter signal modulators, primary screen, spliceosome inhibition project, cell-based, HEK293, splice +/- reporter (AID 1101); conditions: luminescence, 24 h, higher = more signal, called active from +8 up or from −8 down;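 further: HEK293 cells carrying a splicing-competent luciferase reporter gene; test concentration not given here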
# [15] = biological target: Fibroblast growth factor 10 (Homo sapiens) (UniProt O15520); experiment: FGF10 binders on small-molecule microarrays, primary screen, biochemical, small-molecule microarray, 635 nm fluorescence (AID 1102); conditions: FGF10 binding, fluorescence 635 nm, higher = more signal
# [16] = tested on: glycogen synthase kinase-3 (GSK3A per assay name; protocol says GSK3B); experiment: GSK3 binders on small-molecule microarrays, primary screen, biochemical, small-molecule microarray, 635 nm fluorescence, GSK3A (AID 1103); conditions: small-molecule microarray binding, fluorescence 635 nm; higher = more signal; further: the record names both GSK3A and GSK3B
# [17] = biological target: Epidermal growth factor receptor (Homo sapiens) (UniProt P00533); experiment: EGFR binders on small-molecule microarrays, primary screen, biochemical, small-molecule microarray, 635 nm fluorescence (AID 1104); conditions: EGFR binding, higher = more signal;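 further: score merges 667 nm emission intensity with spot signal to noise over triplicate slides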
# [18] = biological target: Follistatin-related protein 3 (Homo sapiens) (UniProt O95633); experiment: FSTL3 binders on small-molecule microarrays, primary screen, biochemical, small-molecule microarray, 635 nm fluorescence (AID 1105); conditions: FSTL3 binding, higher = more signal;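 further: score merges emission near 667 nm and signal to noise per printed spot across three slides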
# [19] = biological target: Dickkopf-related protein 1 (Homo sapiens) (UniProt O94907); experiment: DKK1 binders on small-molecule microarrays, primary screen, biochemical, small-molecule microarray, 635 nm fluorescence scan (AID 1106); conditions: DKK1 binding, higher = more signal;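 further: score merges emission near 667 nm with signal to noise over three replicate slides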
# [20] = tested on: Inhibin beta A chain (activin A); experiment: INHBA (activin A) binders on microarrays, primary screen, biochemical, small-molecule microarray, 635 nm fluorescence scan (AID 1107); conditions: small-molecule microarray binding, higher = more signal;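 further: mouse activin A protein probed at 4.33 µg/mL on printed slides; score merges bound-protein fluorescence near 667 nm with spot signal-to-noise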
# Chain of Epidermal growth factor receptor (Homo sapiens) (P00533 whole entry, looked up): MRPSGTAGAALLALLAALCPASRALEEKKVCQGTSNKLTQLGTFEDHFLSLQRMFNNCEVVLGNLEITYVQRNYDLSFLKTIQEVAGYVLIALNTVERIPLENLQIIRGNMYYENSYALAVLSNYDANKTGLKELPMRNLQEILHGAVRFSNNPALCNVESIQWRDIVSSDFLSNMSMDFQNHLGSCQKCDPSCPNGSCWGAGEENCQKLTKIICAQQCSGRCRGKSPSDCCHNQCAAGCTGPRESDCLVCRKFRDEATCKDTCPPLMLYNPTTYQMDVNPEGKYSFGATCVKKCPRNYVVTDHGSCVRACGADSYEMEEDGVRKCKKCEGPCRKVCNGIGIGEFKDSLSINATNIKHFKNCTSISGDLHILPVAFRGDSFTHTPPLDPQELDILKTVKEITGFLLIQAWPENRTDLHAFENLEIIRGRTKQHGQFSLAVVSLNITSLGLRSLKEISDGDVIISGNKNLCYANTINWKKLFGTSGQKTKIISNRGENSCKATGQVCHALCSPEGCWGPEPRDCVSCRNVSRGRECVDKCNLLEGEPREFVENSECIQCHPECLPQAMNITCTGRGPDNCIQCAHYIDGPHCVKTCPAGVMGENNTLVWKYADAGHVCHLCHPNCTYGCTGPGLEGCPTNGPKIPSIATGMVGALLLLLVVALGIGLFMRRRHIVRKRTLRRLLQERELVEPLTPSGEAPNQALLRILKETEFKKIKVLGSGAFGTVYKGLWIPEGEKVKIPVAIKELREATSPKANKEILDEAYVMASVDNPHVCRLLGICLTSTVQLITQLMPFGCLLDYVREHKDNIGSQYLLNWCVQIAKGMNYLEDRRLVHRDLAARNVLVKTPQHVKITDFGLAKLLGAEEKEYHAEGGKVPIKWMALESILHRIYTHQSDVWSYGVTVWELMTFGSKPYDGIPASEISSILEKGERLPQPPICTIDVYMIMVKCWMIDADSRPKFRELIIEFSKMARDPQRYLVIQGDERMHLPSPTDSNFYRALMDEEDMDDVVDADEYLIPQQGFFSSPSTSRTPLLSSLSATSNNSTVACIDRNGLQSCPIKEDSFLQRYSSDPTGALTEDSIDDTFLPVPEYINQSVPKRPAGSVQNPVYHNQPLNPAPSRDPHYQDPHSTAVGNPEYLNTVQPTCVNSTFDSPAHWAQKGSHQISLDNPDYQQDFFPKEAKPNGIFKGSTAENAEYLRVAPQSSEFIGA
# Chain of Torsin-1A-interacting protein 2 (Homo sapiens) (Q8NFQ8 whole entry, looked up): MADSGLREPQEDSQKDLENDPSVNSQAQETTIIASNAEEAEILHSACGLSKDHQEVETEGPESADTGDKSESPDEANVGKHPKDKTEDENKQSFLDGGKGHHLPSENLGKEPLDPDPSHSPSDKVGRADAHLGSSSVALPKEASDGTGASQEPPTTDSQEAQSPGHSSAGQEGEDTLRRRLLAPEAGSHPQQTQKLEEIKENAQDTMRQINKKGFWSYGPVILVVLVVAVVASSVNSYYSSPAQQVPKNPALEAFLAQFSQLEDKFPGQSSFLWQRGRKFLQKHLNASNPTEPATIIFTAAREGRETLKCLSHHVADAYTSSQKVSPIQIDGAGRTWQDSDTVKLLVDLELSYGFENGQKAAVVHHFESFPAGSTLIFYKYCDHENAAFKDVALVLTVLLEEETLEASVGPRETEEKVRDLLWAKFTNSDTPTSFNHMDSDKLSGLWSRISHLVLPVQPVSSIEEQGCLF
# Chain of Fibroblast growth factor 10 (Homo sapiens) (O15520 whole entry, looked up): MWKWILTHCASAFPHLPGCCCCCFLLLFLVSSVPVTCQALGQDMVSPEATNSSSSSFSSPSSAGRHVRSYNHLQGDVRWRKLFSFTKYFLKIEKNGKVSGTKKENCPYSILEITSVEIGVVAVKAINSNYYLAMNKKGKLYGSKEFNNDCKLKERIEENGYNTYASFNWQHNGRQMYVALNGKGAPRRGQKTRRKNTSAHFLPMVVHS
# Chain of Dickkopf-related protein 1 (Homo sapiens) (O94907 whole entry, looked up): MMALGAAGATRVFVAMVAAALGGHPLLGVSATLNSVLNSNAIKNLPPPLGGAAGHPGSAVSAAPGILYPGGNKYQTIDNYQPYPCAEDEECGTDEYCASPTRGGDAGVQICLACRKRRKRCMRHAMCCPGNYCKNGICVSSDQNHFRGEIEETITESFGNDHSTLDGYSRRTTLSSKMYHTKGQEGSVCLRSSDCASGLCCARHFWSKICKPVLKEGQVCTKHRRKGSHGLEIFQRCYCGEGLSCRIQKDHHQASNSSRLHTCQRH
# Chain of Neurogenic locus notch homolog protein 3 (Homo sapiens) (Q9UM47 whole entry, looked up): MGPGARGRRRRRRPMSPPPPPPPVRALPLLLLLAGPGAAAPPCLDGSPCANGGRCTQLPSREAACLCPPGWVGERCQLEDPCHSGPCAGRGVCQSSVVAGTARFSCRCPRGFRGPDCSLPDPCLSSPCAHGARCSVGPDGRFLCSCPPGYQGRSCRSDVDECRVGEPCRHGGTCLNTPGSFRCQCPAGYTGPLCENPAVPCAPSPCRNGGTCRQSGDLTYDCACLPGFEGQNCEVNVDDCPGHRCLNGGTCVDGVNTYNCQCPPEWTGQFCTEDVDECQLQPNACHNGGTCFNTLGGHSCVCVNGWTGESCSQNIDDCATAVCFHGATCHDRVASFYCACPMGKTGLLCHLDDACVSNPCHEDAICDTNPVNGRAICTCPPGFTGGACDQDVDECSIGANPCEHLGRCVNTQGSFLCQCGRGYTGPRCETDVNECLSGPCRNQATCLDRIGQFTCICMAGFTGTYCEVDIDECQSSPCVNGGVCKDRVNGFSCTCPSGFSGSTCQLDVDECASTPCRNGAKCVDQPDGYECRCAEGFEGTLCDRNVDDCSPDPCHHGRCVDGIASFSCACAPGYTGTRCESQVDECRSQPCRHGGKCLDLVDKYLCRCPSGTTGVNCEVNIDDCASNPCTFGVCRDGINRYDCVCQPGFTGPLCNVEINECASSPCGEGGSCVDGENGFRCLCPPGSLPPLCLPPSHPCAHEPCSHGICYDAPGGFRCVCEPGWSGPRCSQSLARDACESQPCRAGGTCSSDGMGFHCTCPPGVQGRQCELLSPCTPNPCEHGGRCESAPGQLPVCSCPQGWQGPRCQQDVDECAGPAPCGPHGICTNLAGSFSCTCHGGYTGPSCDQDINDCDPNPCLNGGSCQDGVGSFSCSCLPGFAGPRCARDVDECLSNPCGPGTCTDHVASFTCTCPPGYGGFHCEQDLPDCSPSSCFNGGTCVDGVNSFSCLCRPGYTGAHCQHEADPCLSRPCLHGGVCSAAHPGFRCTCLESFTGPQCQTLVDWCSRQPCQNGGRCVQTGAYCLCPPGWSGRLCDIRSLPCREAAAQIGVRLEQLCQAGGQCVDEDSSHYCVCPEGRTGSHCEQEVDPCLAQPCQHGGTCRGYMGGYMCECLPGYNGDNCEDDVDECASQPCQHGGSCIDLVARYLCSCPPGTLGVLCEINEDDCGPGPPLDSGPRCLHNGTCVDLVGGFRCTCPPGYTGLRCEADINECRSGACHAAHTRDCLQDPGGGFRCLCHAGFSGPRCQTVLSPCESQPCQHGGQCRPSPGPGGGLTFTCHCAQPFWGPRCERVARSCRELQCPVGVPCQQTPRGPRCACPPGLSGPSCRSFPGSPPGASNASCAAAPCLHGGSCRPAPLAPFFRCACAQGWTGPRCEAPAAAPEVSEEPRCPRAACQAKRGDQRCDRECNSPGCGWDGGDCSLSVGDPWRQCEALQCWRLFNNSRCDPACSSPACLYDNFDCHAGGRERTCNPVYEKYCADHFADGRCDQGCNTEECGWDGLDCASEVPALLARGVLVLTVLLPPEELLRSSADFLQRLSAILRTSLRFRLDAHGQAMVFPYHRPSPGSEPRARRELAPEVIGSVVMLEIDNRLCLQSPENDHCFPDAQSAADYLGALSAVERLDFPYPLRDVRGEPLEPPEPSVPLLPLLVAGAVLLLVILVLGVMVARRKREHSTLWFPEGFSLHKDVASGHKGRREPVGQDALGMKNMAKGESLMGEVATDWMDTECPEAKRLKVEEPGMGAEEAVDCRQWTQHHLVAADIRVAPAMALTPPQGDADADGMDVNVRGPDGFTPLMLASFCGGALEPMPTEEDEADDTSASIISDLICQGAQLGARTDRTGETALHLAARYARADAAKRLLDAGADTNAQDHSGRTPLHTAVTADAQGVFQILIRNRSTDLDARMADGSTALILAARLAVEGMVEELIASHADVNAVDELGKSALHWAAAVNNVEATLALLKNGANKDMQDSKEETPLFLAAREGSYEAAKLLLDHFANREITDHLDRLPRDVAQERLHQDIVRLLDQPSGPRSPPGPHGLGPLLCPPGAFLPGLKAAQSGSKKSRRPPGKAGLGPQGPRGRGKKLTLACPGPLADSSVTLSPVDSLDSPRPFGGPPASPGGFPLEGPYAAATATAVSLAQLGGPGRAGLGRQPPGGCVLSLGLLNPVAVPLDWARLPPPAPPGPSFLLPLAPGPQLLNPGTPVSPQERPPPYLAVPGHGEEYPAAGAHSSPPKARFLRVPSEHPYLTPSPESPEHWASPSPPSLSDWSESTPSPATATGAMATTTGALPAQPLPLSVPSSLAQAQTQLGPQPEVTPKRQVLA
# Chain of Follistatin-related protein 3 (Homo sapiens) (O95633 whole entry, looked up): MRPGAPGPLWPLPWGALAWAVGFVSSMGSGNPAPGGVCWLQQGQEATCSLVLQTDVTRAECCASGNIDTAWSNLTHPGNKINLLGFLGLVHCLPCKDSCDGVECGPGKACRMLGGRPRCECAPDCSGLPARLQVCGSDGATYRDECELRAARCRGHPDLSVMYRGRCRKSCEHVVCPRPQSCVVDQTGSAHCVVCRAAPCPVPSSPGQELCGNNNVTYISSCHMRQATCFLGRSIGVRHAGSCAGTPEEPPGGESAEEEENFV
SMILES,composite z-score [1],z-score [2],z-score [3],z-score [4],composite z-score [5],z-score [6],composite z-score [7],composite z-score [8],composite z-score [9],composite z-score [10],composite z-score [11],composite z-score [12],composite z-score [13],z-score [14],composite z-score [15],composite z-score [16],composite z-score [17],composite z-score [18],composite z-score [19],composite z-score [20]
C=C(C)C(=O)OCC1CN2[C@@H](CC[C@@H](C)[C@@H]2c2ccc(Br)cc2)C(=O)O1 (stereo not given in full),0.855,0.275 (inactive),-0.369 (inactive),-0.427 (inactive),0.734,-0.166 (inactive),-0.118,0.172,0.947,-0.128,0.299,-0.201,-0.118,0.411 (inactive),0.237,0.363,-0.202,0.0267,0.147,-0.0608
CCOC(=O)[C@H](CC(C)C)NC(=O)CCC1CC(OC(=O)NCc2cccc3ccccc23)CC2(CCCC(COC(=O)NCCOC)O2)O1 (stereo not given in full),1.5,-1.43 (inactive),-0.837 (inactive),-1.09 (inactive),2.7,-0.157 (inactive),-0.0633,0.607,1.08,0.0576,0.546,-0.164,-0.401,-1.8 (inactive),0.799,1.3,0.412,1.17,0.358,-0.0748
CCOC(=O)[C@H](CC(C)C)NC(=O)CCC1CC(OC(=O)NCc2cccc3ccccc23)CC2(CCCC(COC(=O)NCCc3ccc(Cl)cc3)O2)O1 (stereo not given in full),0.333,-1.16 (inactive),-0.858 (inactive),-0.164 (inactive),1.04,-0.0339 (inactive),-0.188,0.434,0.741,-0.0334,0.409,-0.0738,-0.406,-1.18 (inactive),0.365,0.355,0.681,0.726,0.323,-0.293
CCN1C(=O)[C@H]2[C@H]3[C@H](O)[C@H](O)CC(=NOCC(C)C)[C@@H]3CC[C@H]2C1=O,1.55,-0.132 (inactive),-0.666 (inactive),-0.242 (inactive),2.08,-0.637 (inactive),-0.0898,1.11,1.12,0.051,0.85,-0.0898,-0.672,0.272 (inactive),0.546,1.24,0.767,0.912,0.797,-0.599
COC(=O)CC=C[C@@H](C)[C@@H]1C=C[C@H](O)[C@@H](CO)O1,-0.266,0.773 (inactive),1.08 (inactive),0.531 (inactive),0.296,0.426 (inactive),-0.177,0.381,0.601,-0.338,0.146,-0.0367,-0.48,-0.593 (inactive),0.666,0.753,0.369,0.559,1.15,0.165
CCN1C(=O)[C@H]2[C@H]3[C@H](O)[C@H](O)CC(=NOC[C@H]4O[C@H](c5ccccc5)C=C[C@@H]4Oc4ccc(OC)cc4)[C@@H]3CC[C@H]2C1=O,1.28,-0.125 (inactive),-0.653 (inactive),-0.175 (inactive),0.996,0.964 (inactive),-0.0271,0.738,1.11,-0.0085,0.605,0.0709,-0.187,0.387 (inactive),0.809,0.62,0.452,0.616,0.85,-0.0495
COc1ccc(COC(=O)NN=C2C[C@@H](O)[C@@H](O)[C@@H]3[C@@H]4C(=O)N(c5ccc(F)cc5F)C(=O)[C@@H]4CC[C@H]23)cc1,0.0093,0.201 (inactive),-4.12 (inactive),-0.971 (inactive),0.142,0.0412 (inactive),0.469,-0.186,-0.425,-0.171,0.299,0.939,1.22,-0.531 (inactive),0.0785,-0.258,-1.2,-0.496,-1.13,-0.009
CON=C[C@@H](C)[C@H](OCc1ccccc1)C(C)C,-1.25,0.0195 (inactive),-0.596 (inactive),0.772 (inactive),-0.618,-0.718 (inactive),-0.149,0.314,-0.154,-0.158,-0.187,-0.152,-0.225,-0.829 (inactive),0.0578,-0.594,0.327,0.122,0.312,0.216
CC(C)=CCCC(C)=CCON=C1C[C@@H](O)[C@@H](O)[C@@H]2[C@@H]3C(=O)N(C(C)(C)C)C(=O)[C@@H]3CC[C@H]12,0.64,0.0423 (inactive),0.473 (inactive),-0.656 (inactive),0.312,0.281 (inactive),-0.138,0.919,0.539,-0.0466,0.0059,0.0507,-0.396,0.129 (inactive),0.396,0.563,0.512,0.392,0.432,-0.159
CO[C@@H]1COC(=O)[C@@H](C)NC(=O)CC=C[C@@H](C)[C@H](NS(=O)(=O)c2ccc(C)cc2)COC(=O)[C@H](C)NC(=O)CC=C[C@H]1C,1.36,-0.263 (inactive),-0.988 (inactive),-0.331 (inactive),0.537,1.72 (inactive),-0.319,0.879,0.225,-0.0793,1.49,-0.629,-1.22,0.347 (inactive),0.611,0.625,0.57,0.661,0.822,1.4
